# Test results reported in publication PMC7862700, “An all-to-all approach to the identification of sequence-specific readers for epigenetic DNA modifications on cytosine”.
# Assays:
# Test in all cases: DAPPL (digital affinity profiling via proximity ligation, sequencing); 10 mM Tris-HCl pH 7.5, 50 mM NaCl, 1 mM DTT, 4% glycerol, room temperature, 30 min; GST-TFs on glutathione beads, 16-mer random dsDNA library, 0.1% formaldehyde crosslink after washing; high values mean tight binding
# Settings in all cases: protein: recombinant; tags: N-terminal GST; dsDNA, one strand shown
# FLI1 = molecular target: T1, FLI1 (Homo sapiens, UniProt Q01543 1-452)
# T1 sequence: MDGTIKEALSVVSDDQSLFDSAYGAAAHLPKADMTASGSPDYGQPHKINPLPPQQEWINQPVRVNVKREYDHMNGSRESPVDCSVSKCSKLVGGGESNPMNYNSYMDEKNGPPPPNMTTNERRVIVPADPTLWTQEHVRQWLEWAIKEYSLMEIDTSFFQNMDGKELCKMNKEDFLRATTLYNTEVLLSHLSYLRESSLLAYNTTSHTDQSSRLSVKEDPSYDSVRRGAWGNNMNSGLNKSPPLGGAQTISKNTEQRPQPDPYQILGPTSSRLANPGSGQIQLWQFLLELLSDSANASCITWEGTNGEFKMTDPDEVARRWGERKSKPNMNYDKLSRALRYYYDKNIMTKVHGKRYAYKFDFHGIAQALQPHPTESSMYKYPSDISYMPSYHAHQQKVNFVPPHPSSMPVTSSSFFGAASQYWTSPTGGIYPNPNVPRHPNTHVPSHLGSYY
# Summary of the method: (§1)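 Human transcription factors carrying a GST fusion were produced in yeast, bound to glutathione beads, tagged with DNA barcodes and pooled together with a tag-only sample. Each pool was held with 200 nmole of a random double-stranded 16-mer DNA library in Tris/NaCl/DTT/glycerol buffer for 30 min at room temperature, then washed, crosslinked in 0.1% formaldehyde, proximity-ligated with BsaI/T4 ligase (1 h, 37 °C), PCR-amplified and sequenced on an Illumina NextSeq500. Binding signal is the read frequency of each hexamer for a given factor divided by its frequency in the tag-only sample.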
# ELK1 = molecular target: T2, ELK1 (Homo sapiens, UniProt P19419 1-428)
# T2 sequence: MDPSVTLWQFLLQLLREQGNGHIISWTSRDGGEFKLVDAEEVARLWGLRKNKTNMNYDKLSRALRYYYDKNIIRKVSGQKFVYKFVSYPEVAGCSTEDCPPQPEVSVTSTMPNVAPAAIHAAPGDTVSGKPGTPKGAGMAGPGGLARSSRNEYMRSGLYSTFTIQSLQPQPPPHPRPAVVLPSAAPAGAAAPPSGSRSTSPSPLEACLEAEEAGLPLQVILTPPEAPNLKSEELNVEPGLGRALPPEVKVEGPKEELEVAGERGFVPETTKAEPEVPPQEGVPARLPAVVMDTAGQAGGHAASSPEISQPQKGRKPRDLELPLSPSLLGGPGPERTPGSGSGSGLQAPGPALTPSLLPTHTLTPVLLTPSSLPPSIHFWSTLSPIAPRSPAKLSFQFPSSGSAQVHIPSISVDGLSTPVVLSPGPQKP
# Summary of the method: as §1
# GABPA = molecular target: T3, GABPA (Homo sapiens, UniProt Q06546 1-454)
# T3 sequence: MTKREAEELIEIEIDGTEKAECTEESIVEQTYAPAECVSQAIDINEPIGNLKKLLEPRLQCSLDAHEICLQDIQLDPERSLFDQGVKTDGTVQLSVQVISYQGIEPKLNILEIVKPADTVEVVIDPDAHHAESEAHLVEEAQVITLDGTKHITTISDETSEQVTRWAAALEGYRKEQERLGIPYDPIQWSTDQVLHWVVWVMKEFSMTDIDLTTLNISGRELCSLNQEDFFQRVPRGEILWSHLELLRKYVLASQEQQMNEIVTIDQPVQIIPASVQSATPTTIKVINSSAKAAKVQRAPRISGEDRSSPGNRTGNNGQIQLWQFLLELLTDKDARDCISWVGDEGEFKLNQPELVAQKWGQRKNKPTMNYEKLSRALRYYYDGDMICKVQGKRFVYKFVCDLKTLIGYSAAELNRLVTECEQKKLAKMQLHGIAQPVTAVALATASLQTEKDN
# Summary of the method: as §1
# ERG = molecular target: T4, ERG (Homo sapiens, UniProt P11308 1-479)
# T4 sequence: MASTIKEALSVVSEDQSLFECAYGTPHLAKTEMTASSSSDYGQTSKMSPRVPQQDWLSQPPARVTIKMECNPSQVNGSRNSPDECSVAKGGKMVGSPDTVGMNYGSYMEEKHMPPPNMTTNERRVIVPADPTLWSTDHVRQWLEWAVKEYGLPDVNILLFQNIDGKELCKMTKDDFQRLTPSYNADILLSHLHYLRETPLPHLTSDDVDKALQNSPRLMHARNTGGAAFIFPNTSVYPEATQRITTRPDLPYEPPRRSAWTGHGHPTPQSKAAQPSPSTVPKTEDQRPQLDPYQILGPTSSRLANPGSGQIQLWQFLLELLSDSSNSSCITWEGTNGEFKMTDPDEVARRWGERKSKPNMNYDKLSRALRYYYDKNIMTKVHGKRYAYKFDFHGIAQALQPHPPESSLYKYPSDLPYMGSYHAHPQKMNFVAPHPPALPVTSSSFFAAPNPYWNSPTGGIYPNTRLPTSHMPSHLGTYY
# Summary of the method: as §1
# ELF1 = ELF1 (Homo sapiens, UniProt P32519 1-619)
# Sequence of ELF1 (P32519 whole entry): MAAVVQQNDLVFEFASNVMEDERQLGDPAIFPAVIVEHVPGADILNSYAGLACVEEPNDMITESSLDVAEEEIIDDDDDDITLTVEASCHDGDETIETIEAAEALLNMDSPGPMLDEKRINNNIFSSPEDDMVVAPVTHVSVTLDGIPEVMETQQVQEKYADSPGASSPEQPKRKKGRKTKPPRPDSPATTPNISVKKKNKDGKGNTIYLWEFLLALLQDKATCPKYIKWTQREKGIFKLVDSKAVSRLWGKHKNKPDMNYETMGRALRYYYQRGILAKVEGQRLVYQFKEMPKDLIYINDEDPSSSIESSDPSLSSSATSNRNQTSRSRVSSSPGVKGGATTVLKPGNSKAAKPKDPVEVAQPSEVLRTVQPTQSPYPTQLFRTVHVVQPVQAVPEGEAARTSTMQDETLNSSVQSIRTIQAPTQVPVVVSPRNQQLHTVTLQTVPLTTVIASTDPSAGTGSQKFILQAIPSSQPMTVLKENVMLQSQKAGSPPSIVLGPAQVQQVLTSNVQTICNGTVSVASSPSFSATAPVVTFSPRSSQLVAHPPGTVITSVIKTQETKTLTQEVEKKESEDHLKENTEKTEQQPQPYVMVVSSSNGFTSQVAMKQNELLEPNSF
# Summary of the method: as §1
# EHF = molecular target: T5, EHF (Homo sapiens, UniProt Q9NZC4 1-300)
# T5 sequence: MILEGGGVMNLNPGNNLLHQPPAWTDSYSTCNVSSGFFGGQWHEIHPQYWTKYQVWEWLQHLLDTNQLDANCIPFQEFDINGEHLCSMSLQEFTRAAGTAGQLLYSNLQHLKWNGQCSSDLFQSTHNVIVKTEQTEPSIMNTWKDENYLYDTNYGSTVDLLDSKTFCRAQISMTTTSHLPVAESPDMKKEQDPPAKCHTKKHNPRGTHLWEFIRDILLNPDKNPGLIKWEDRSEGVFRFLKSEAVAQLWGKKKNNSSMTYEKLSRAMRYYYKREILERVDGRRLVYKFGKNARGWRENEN
# Summary of the method: as §1
# SPI1 = SPI1 (Homo sapiens, UniProt P17947 1-270)
# Summary of the method: as §1
# SPIB = SPIB (Homo sapiens, UniProt Q01892 1-262)
# Sequence of SPIB (Q01892 whole entry): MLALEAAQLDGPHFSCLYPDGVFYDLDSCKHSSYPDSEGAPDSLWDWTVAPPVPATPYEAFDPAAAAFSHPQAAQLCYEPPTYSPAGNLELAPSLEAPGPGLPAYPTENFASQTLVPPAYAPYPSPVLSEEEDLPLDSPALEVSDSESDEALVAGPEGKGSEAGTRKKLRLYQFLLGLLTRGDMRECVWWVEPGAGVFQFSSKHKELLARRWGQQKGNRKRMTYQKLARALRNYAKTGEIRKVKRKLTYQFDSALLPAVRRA
# Summary of the method: as §1
# ELK3 = molecular target: T6, ELK3 (Homo sapiens, UniProt P41970 1-407)
# T6 sequence: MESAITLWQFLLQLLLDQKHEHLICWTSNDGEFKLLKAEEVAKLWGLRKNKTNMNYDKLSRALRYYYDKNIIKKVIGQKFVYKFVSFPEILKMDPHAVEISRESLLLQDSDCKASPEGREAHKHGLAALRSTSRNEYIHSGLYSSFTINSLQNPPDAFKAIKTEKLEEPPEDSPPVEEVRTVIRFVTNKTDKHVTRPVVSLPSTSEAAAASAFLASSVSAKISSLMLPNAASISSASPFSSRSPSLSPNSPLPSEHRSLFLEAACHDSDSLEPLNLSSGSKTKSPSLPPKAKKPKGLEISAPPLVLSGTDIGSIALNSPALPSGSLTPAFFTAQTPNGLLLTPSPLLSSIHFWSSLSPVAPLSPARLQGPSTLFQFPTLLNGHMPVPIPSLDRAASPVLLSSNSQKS
# Summary of the method: as §1
Sequence,binding signal (FLI1),binding signal (ELK1),binding signal (GABPA),binding signal (ERG),binding signal (ELF1),binding signal (EHF),binding signal (SPI1),binding signal (SPIB),binding signal (ELK3)
TAATTC,"1.5 fold enrichment (6-mer frequency, TF over GST control)","1.36 fold enrichment (6-mer frequency, TF over GST control)","1.48 fold enrichment (6-mer frequency, TF over GST control)","1.48 fold enrichment (6-mer frequency, TF over GST control)","1.48 fold enrichment (6-mer frequency, TF over GST control)","1.37 fold enrichment (6-mer frequency, TF over GST control)","1.33 fold enrichment (6-mer frequency, TF over GST control)","1.51 fold enrichment (6-mer frequency, TF over GST control)","1.58 fold enrichment (6-mer frequency, TF over GST control)"
AGGTCT,"1.31 fold enrichment (6-mer frequency, TF over GST control)","1.17 fold enrichment (6-mer frequency, TF over GST control)","1.16 fold enrichment (6-mer frequency, TF over GST control)","1.15 fold enrichment (6-mer frequency, TF over GST control)","1.22 fold enrichment (6-mer frequency, TF over GST control)","1.19 fold enrichment (6-mer frequency, TF over GST control)","1.11 fold enrichment (6-mer frequency, TF over GST control)","1.22 fold enrichment (6-mer frequency, TF over GST control)","1.3 fold enrichment (6-mer frequency, TF over GST control)"
CTTAAT,"1.37 fold enrichment (6-mer frequency, TF over GST control)","1.2 fold enrichment (6-mer frequency, TF over GST control)","1.34 fold enrichment (6-mer frequency, TF over GST control)","1.13 fold enrichment (6-mer frequency, TF over GST control)","1.26 fold enrichment (6-mer frequency, TF over GST control)","1.24 fold enrichment (6-mer frequency, TF over GST control)","1.31 fold enrichment (6-mer frequency, TF over GST control)","1.3 fold enrichment (6-mer frequency, TF over GST control)","1.47 fold enrichment (6-mer frequency, TF over GST control)"
ACTTCT,"1.49 fold enrichment (6-mer frequency, TF over GST control)","1.53 fold enrichment (6-mer frequency, TF over GST control)","1.5 fold enrichment (6-mer frequency, TF over GST control)","1.43 fold enrichment (6-mer frequency, TF over GST control)","1.52 fold enrichment (6-mer frequency, TF over GST control)","1.56 fold enrichment (6-mer frequency, TF over GST control)","1.62 fold enrichment (6-mer frequency, TF over GST control)","1.45 fold enrichment (6-mer frequency, TF over GST control)","1.48 fold enrichment (6-mer frequency, TF over GST control)"
GCTTGC,"1.41 fold enrichment (6-mer frequency, TF over GST control)","1.28 fold enrichment (6-mer frequency, TF over GST control)","1.21 fold enrichment (6-mer frequency, TF over GST control)","1.14 fold enrichment (6-mer frequency, TF over GST control)","1.25 fold enrichment (6-mer frequency, TF over GST control)","1.28 fold enrichment (6-mer frequency, TF over GST control)","1.18 fold enrichment (6-mer frequency, TF over GST control)","1.24 fold enrichment (6-mer frequency, TF over GST control)","1.3 fold enrichment (6-mer frequency, TF over GST control)"
TTCCAC,"1.39 fold enrichment (6-mer frequency, TF over GST control)","1.28 fold enrichment (6-mer frequency, TF over GST control)","1.38 fold enrichment (6-mer frequency, TF over GST control)","1.4 fold enrichment (6-mer frequency, TF over GST control)","1.45 fold enrichment (6-mer frequency, TF over GST control)","1.33 fold enrichment (6-mer frequency, TF over GST control)","1.42 fold enrichment (6-mer frequency, TF over GST control)","1.35 fold enrichment (6-mer frequency, TF over GST control)","1.5 fold enrichment (6-mer frequency, TF over GST control)"
ATAGTA,"1.12 fold enrichment (6-mer frequency, TF over GST control)","1.18 fold enrichment (6-mer frequency, TF over GST control)","1.19 fold enrichment (6-mer frequency, TF over GST control)","1.15 fold enrichment (6-mer frequency, TF over GST control)","1.19 fold enrichment (6-mer frequency, TF over GST control)","1.22 fold enrichment (6-mer frequency, TF over GST control)","1.06 fold enrichment (6-mer frequency, TF over GST control)","1.13 fold enrichment (6-mer frequency, TF over GST control)","1.12 fold enrichment (6-mer frequency, TF over GST control)"
TGTTCT,"1.4 fold enrichment (6-mer frequency, TF over GST control)","1.4 fold enrichment (6-mer frequency, TF over GST control)","1.28 fold enrichment (6-mer frequency, TF over GST control)","1.38 fold enrichment (6-mer frequency, TF over GST control)","1.39 fold enrichment (6-mer frequency, TF over GST control)","1.4 fold enrichment (6-mer frequency, TF over GST control)","1.29 fold enrichment (6-mer frequency, TF over GST control)","1.35 fold enrichment (6-mer frequency, TF over GST control)","1.21 fold enrichment (6-mer frequency, TF over GST control)"
